# Reference: PubChem BioAssay (EPA / NIEHS)
# Several values for one entry are separate records, joined by “and”; a condition that tells them apart may be missing. Identical values can stand only once. Some structures have more than one record in an assay (separate samples or runs), and their calls can disagree. Activity calls are given as the source filed them. How the source made its calls: active means hit-call score of the fitted dose curve at least 0.9, where 1 is the maximum; inactive means score below 0.9.
# Read-out: CD69, CD69 (gene 969)
# Assay: BSK_SAg_CD69: BioMAP Diversity Plus: SAg Assay for CD69 Biomarker Activity (AID 2283089);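 on AC50: cell surface CD69 protein quantified by ELISA with fluorescence detection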
# Details: primary human HUVEC with PBMC; actives raise or lower the signal
# In short: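 Values derive from bidirectional fitting relative to DMSO vehicle. Cells: umbilical vein endothelium plus peripheral blood mononuclear cells, treated 24 h before fluorescent ELISA for CD69.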
# Sequence of E-selectin (Homo sapiens) (P16581 whole entry, looked up): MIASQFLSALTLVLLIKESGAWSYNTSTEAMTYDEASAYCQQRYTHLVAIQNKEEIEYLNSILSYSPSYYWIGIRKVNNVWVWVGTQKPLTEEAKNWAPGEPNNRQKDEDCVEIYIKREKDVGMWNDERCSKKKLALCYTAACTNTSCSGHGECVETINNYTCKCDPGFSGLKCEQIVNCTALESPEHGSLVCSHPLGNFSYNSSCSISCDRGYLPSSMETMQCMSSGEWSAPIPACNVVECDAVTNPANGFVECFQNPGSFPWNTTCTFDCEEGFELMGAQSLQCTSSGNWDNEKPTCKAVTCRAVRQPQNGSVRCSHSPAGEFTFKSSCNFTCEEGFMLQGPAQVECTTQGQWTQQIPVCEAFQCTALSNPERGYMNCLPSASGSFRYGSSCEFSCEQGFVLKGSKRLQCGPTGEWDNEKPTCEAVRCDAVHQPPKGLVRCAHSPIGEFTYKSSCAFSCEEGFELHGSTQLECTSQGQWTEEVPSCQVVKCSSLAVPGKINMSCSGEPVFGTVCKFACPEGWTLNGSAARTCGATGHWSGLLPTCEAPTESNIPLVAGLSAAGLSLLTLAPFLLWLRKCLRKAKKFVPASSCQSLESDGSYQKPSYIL
Compound,AC50,outcome
C=CC(=O)OCC(F)(F)C(F)F,38.5 µM (active) and 30 µM (active),–
COP(=O)(O)OC,–,inactive
O=C(O)C(F)(F)C(F)(F)C(=O)O,–,inactive
O=C(O)C=CC(F)(C(F)(F)F)C(F)(F)F,–,inactive
O=C(O)C(F)(F)OC(F)(F)C(F)(F)OC(F)(F)F,–,inactive
COP(N)(=S)OC,–,inactive
CCCCN(CCCC)SN(C)C(=O)Oc1cccc2c1OC(C)(C)C2,27.6 µM (active),–
FC(F)(F)C(F)(C(F)(F)F)C(F)(F)C(F)(F)CC1CO1 (centres undefined),–,inactive
CCOP(=S)(OCC)SCS(=O)(=O)CC,–,inactive
CC(C)Nc1ccc(Nc2ccccc2)cc1,3.37 µM (active),–
CCN(CC)c1ccccc1,–,inactive
O=C(O)C(F)(OC(F)(F)C(F)(F)C(F)(F)F)C(F)(F)F (centres undefined),–,inactive
ClC(Cl)c1ccccc1,–,inactive
Cc1ccc2c(c1N)C(=O)c1ccccc1C2=O,–,inactive
O=S1(=O)OCC2C(CO1)C1(Cl)C(Cl)=C(Cl)C2(Cl)C1(Cl)Cl (centres undefined),–,inactive
O=P(Oc1ccccc1)(Oc1ccccc1)Oc1ccccc1,31.6 µM (active),–
CSC(C)(C)C=NO,–,inactive
CCCCc1ccccc1,–,inactive
CCOP(=S)(NC(C)C)Oc1ccccc1C(=O)OC(C)C (centres undefined),–,inactive
CCCN(CCC)c1c([N+](=O)[O-])cc(C(C)C)cc1[N+](=O)[O-],33.5 µM (active),–
CCCCC(CC)COC(=O)c1c(Br)c(Br)c(Br)c(Br)c1C(=O)OCC(CC)CCCC (centres undefined),–,inactive
CC(Cl)CN(C)C (centres undefined),–,inactive

# Read-out: Monocyte Chemoattractant Protein-1 (MCP1), CCL2 (gene 6347)
# Assay: BSK_SAg_MCP1: BioMAP Diversity Plus: SAg Assay for Monocyte Chemoattractant Protein-1 (MCP1) Biomarker Activity (AID 2283090)
# Details: primary human HUVEC with PBMC; actives raise or lower the signal
# In short: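 MCP-1 levels in the endothelial–PBMC SAg co-culture were quantified by ELISA at 24 h post-dosing; both increases and decreases versus DMSO scored. Cytotoxicity monitored by SRB total protein in parallel cultures.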
Compound,AC50,outcome
C=CC(=O)OCC(F)(F)C(F)F,34.3 µM (active) and 20.4 µM (active),–
COP(=O)(O)OC,–,inactive
O=C(O)C(F)(F)C(F)(F)C(=O)O,–,inactive
O=C(O)C=CC(F)(C(F)(F)F)C(F)(F)F,–,inactive
O=C(O)C(F)(F)OC(F)(F)C(F)(F)OC(F)(F)F,–,inactive
COP(N)(=S)OC,–,inactive
CCCCN(CCCC)SN(C)C(=O)Oc1cccc2c1OC(C)(C)C2,37 µM (active),–
FC(F)(F)C(F)(C(F)(F)F)C(F)(F)C(F)(F)CC1CO1 (centres undefined),–,inactive
CCOP(=S)(OCC)SCS(=O)(=O)CC,–,inactive
CC(C)Nc1ccc(Nc2ccccc2)cc1,6.2 µM (active),–
CC(O)C(F)(F)C(F)(F)F (centres undefined),–,inactive
CCN(CC)c1ccccc1,–,inactive
O=C(O)C(F)(OC(F)(F)C(F)(F)C(F)(F)F)C(F)(F)F (centres undefined),–,inactive
ClC(Cl)c1ccccc1,–,inactive
Cc1ccc2c(c1N)C(=O)c1ccccc1C2=O,–,inactive
O=S1(=O)OCC2C(CO1)C1(Cl)C(Cl)=C(Cl)C2(Cl)C1(Cl)Cl (centres undefined),–,inactive
O=P(Oc1ccccc1)(Oc1ccccc1)Oc1ccccc1,29 µM (active),–
OCC(F)(F)OC(F)(F)C(F)(F)OC(F)(F)C(F)(F)OC(F)(F)F,45.9 µM (active) and 24.8 µM (active),–
OCC(F)(F)OC(F)(F)C(F)(F)OC(F)(F)C(F)(F)OC(F)(F)CO,10.3 µM (active),inactive
[N-]=[N+]=[N-],–,inactive
CSC(C)(C)C=NO,–,inactive
CCCCC(CC)COP(=O)(Oc1ccccc1)Oc1ccccc1 (centres undefined),–,inactive
CCCCc1ccccc1,–,inactive
CCOP(=S)(NC(C)C)Oc1ccccc1C(=O)OC(C)C (centres undefined),–,inactive
CCCN(CCC)c1c([N+](=O)[O-])cc(C(C)C)cc1[N+](=O)[O-],37.1 µM (active),–
CCCCC(CC)COC(=O)c1c(Br)c(Br)c(Br)c(Br)c1C(=O)OCC(CC)CCCC (centres undefined),–,inactive
CC(Cl)CN(C)C (centres undefined),0.0162 µM (active),–
COC(=O)C(F)(F)C(F)(F)OC(F)(C(F)(F)F)C(F)(F)OC(F)=C(F)F (centres undefined),–,inactive

# Read-out: E-selectin (Homo sapiens) (UniProt P16581)
# Assay: BSK_SAg_Eselectin: BioMAP Diversity Plus: SAg Assay for Eselectin Biomarker Activity (AID 2283091)
# Details: primary human HUVEC with PBMC; actives raise or lower the signal
# In short: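 Endpoint values derive from bidirectional fitting relative to DMSO, using ELISA-measured E-selectin in a human vascular co-culture (umbilical vein endothelium plus PBMC) sampled 24 h after dosing.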
Compound,AC50,outcome
C=CC(=O)OCC(F)(F)C(F)F,30.4 µM (active) and 17.6 µM (active),–
COP(=O)(O)OC,0.0643 µM (active),–
O=C(O)C(F)(F)C(F)(F)C(=O)O,–,inactive
O=C(O)C=CC(F)(C(F)(F)F)C(F)(F)F,–,inactive
O=C(O)C(F)(F)OC(F)(F)C(F)(F)OC(F)(F)F,–,inactive
COP(N)(=S)OC,–,inactive
CCCCN(CCCC)SN(C)C(=O)Oc1cccc2c1OC(C)(C)C2,32.6 µM (active),–
FC(F)(F)C(F)(C(F)(F)F)C(F)(F)C(F)(F)CC1CO1 (centres undefined),–,inactive
CCOP(=S)(OCC)SCS(=O)(=O)CC,–,inactive
CC(C)Nc1ccc(Nc2ccccc2)cc1,5.98 µM (active),–
CC(O)C(F)(F)C(F)(F)F (centres undefined),–,inactive
CCN(CC)c1ccccc1,–,inactive
O=C(O)C(F)(OC(F)(F)C(F)(F)C(F)(F)F)C(F)(F)F (centres undefined),–,inactive
ClC(Cl)c1ccccc1,–,inactive
Cc1ccc2c(c1N)C(=O)c1ccccc1C2=O,–,inactive
O=S1(=O)OCC2C(CO1)C1(Cl)C(Cl)=C(Cl)C2(Cl)C1(Cl)Cl (centres undefined),–,inactive
O=P(Oc1ccccc1)(Oc1ccccc1)Oc1ccccc1,33.7 µM (active),–
OCC(F)(F)OC(F)(F)C(F)(F)OC(F)(F)C(F)(F)OC(F)(F)F,39.4 µM (active) and 45.2 µM (active),–
OCC(F)(F)OC(F)(F)C(F)(F)OC(F)(F)C(F)(F)OC(F)(F)CO,38.3 µM (active) and 42.9 µM (active),–
[N-]=[N+]=[N-],–,inactive
CSC(C)(C)C=NO,–,inactive
CCCCC(CC)COP(=O)(Oc1ccccc1)Oc1ccccc1 (centres undefined),20 µM (active),–
CCCCc1ccccc1,–,inactive
CCOP(=S)(NC(C)C)Oc1ccccc1C(=O)OC(C)C (centres undefined),–,inactive
CCCN(CCC)c1c([N+](=O)[O-])cc(C(C)C)cc1[N+](=O)[O-],30.3 µM (active),–
CCCCC(CC)COC(=O)c1c(Br)c(Br)c(Br)c(Br)c1C(=O)OCC(CC)CCCC (centres undefined),–,inactive
CC(Cl)CN(C)C (centres undefined),20 µM (active),–
COC(=O)C(F)(F)C(F)(F)OC(F)(C(F)(F)F)C(F)(F)OC(F)=C(F)F (centres undefined),–,inactive
